Rows were chosen to be rich in hits. Some 21% of all compounds tested hit in one or more screens of this group.
Gal4-VP16 FLuc: inhibits Gal4-VP16 luciferase reporter, ROR gamma counter-screen. 310,000 compounds, 3.5% hits. Drosophila S2 Gal4-VP16 UAS-luciferase, luminescence, 20 h. Potency, µM (series often up to 53.6 µM), for the others: at the highest dose activity, negative = inhibition, usual class: inhibitors;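 further: Gal4-VP16 expression switched on by copper sulfate through the metallothionein promoter; potency means the concentration at half of the fitted maximal effect; nearly all actives have a fitted effect of over 50% in size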
DT40 TDP1 CPT: DT40-hTDP1 cell growth loss with CPT; chicken DT40 Tdp1-/-;hTDP1 cells + 20 nM CPT, ATP luminescence, 48 h; Potency, µM (series often up to 46.2 µM), for inactives: at the top dose activity change, negative = growth inhibition, hits mostly inhibitors; 420,000 compounds, 12% hits; AID 686979; further: potency means the concentration at half of the fitted maximal effect; nearly all actives have a fitted effect of over 55% in size
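Chicken DT40 Tdp1-/- cells complemented with human TDP1, 400 cells/well, exposed to compounds plus 20 nM camptothecin for at least 48 h at 37 C; viability read as ATP content by CellTiter-Glo luminescence.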
RORg inh: ROR gamma (mouse) transcription inhibition | Drosophila S2 Gal4-RORgamma UAS-luciferase reporter, 20 h | Potency, µM (series often up to 53.6 µM), inactives show top-dose activity change, negative = inhibition, usual class: inhibitors | 310,000 compounds, 5.4% hits | AID 2551; further: potency means the concentration at half of the fitted maximal effect; nearly all actives have a fitted effect of over 60% in size
Target sequence (P51450 whole entry, looked up, the tested form may be a part): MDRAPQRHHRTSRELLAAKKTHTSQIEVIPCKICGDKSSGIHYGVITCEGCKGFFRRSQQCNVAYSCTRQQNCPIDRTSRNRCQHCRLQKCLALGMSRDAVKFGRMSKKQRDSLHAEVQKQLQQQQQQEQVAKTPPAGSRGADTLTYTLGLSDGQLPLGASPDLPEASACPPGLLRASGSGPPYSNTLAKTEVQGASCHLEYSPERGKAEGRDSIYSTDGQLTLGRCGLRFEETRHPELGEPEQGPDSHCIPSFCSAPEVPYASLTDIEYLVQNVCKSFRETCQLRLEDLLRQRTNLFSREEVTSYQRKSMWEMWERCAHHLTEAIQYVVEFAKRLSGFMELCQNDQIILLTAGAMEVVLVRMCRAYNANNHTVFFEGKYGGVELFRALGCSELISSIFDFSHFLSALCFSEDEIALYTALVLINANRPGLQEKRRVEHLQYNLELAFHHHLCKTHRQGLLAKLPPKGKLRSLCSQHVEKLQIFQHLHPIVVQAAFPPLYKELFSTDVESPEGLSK
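In this cell-based reporter format, copper sulfate (700 uM final) drives Gal4–ROR gamma fusion expression from a metallothionein promoter in Drosophila Schneider cells; compounds preincubated 1 hr, reporter read after 20 hr at ambient temperature.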
TDP1 cell noCPT: qHTS for Inhibitors of human tyrosyl-DNA phosphodiesterase 1 (TDP1): qHTS in cells in absence of CPT; DT40 Tdp1-/- hTDP1 cells, no CPT, ATP luminescence, 48 h; Potency, µM (highest dose often 46.2 µM), without a hit: at the highest dose activity change, negative = growth inhibition, usual class: inhibitors; 420,000 compounds, 15% hits; AID 686978, 2013; further: potency means the concentration at half of the fitted maximal effect; nearly all actives have a fitted effect of over 55% in size
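Readout: luminescence from CellTiter-Glo after 30 min in the dark at RT. Cells: DT40 Tdp1-/- with stable hTDP1, 400/well. Exposure: compounds alone, ≥48 hr, 37 °C.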
ELG1 DNA repair: ELG1-dependent DNA repair inhibition. 330,000 compounds, 2.3% hits. Potency, µM (titrated, usually from 46.1 µM), without a hit: at the top dose activity change, negative = inhibition, most hits filed as inhibitors. HEK293T ELG1-luciferase reporter, luminescence, 16 h; DNA damage induced by 5-fluorouridine. AID 504467; further: potency means the concentration at half of the fitted maximal effect; nearly all actives have a fitted effect of over 55% in size
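5-Fluorouridine DNA damage + compound/DMSO, 2,000 cells/well, 16 h, 37 °C/5% CO2. ONE-Glo, 30 min RT, luminescence. Readout = decrease in reporter signal.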
IL-1B inflam inh: inhibitors of inflammasome signaling (IL-1 beta secretion) | AID 743279 | activity change, % at 57.5 µM | 360,000 compounds, 4.7% hits | THP-1 LPS/ATP IL-1B secretion, AlphaLISA, 16 h; stronger effect = lower value; in the data active means activity change below about -50%; inconclusive means mostly about -30% to -49%
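THP-1 cells pretreated 1 hr with compounds (up to 57.5 uM final), then stimulated with LPS (250 ng/mL final) plus ATP (1.25 mM final); secreted IL-1B measured by AlphaLISA after 16 hr, decreased signal indicating inhibition.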
Starred values were filed as active, the others as inactive; ! = not confirmed by another sample; [ ] = another dose, or the depositor's remark. Unless noted, the call rests on the fitted dose curve; in most records, active means well fitted curve in the direction sought with a large enough effect; inconclusive means small, poorly fitted or top-dose-only effect, or another doubt; inactive means no such curve, though single readings can be large; an effect the other way counts as inactive or inconclusive. On the % scale 0 is the no-effect control and ±100 the full control effect.

For C[N+]1(CC2COC(c3ccccc3)(c3ccccc3)O2)CCCCC1 (stereo unspecified) the results were DT40 TDP1 CPT inconclusive and TDP1 cell noCPT 19µM*.
For O=C(NN=Cc1ccc(N(CCCl)CCCl)cc1)c1cc(=O)[nH]c(=O)[nH]1 the results were DT40 TDP1 CPT inconclusive, TDP1 cell noCPT inconclusive and IL-1B inflam inh 10.
`COc1ccc(Nc2nc(N3CCN(C)CC3)nc3ccccc23)c(OC)c1` gave Gal4-VP16 FLuc -15%, DT40 TDP1 CPT inconclusive, RORg inh -4%, TDP1 cell noCPT inconclusive, ELG1 DNA repair -1% and IL-1B inflam inh inconclusive.
For CC(C)(C)NC(=O)C1CC2CCCCC2CN1 (stereo unspecified) the results were Gal4-VP16 FLuc 2%, DT40 TDP1 CPT -14%, RORg inh 1%, TDP1 cell noCPT -16%, ELG1 DNA repair inconclusive and IL-1B inflam inh 2.
For S=C1CN=C(c2ccccc2)c2cc(Cl)ccc2N1 the results were Gal4-VP16 FLuc 6.3µM*, DT40 TDP1 CPT inconclusive, RORg inh 2µM*, TDP1 cell noCPT inconclusive, ELG1 DNA repair inconclusive and IL-1B inflam inh 2.
`COC(=O)C(Cc1ccc(N(CCCl)CCCl)cc1)N=Cc1ccccc1O` (stereo unspecified) gave Gal4-VP16 FLuc inconclusive, DT40 TDP1 CPT 0.12µM*, RORg inh 7.9µM*, TDP1 cell noCPT 0.082µM*, ELG1 DNA repair 18µM* and IL-1B inflam inh -97*.
For COc1ccc2c(c1OC)C(=O)O[C@H]2[C@@H]1c2cc3c(cc2CCN1C)OCO3 the results were DT40 TDP1 CPT -8%, TDP1 cell noCPT -15%, ELG1 DNA repair -6% and IL-1B inflam inh 5.
Clc1cccc(N2Cc3ccccc3-n3nncc3C2)c1 was read as DT40 TDP1 CPT inconclusive, TDP1 cell noCPT inconclusive and IL-1B inflam inh -9.
Screening CC(C)c1ccc(-n2c(O)c(C=NCCN3CCNCC3)c(=O)[nH]c2=S)cc1 returned Gal4-VP16 FLuc -1%, DT40 TDP1 CPT 4%, RORg inh 4%, TDP1 cell noCPT -15%, ELG1 DNA repair 4% and IL-1B inflam inh -6.
For CNc1ccc2oc(C[C@H]3O[C@]4(CC[C@H]3C)O[C@H]([C@H](C)C(=O)c3ccc[nH]3)[C@H](C)C[C@H]4C)nc2c1C(=O)O the results were Gal4-VP16 FLuc -62%, DT40 TDP1 CPT 1.5µM*, RORg inh inconclusive and TDP1 cell noCPT 1.1µM*.
Screening Oc1cc(Cl)ccc1Cl returned Gal4-VP16 FLuc -7% and RORg inh 17%.
`CC(C)CN1CC2(CCN(C(=O)c3ccncc3)CC2)C1` gave Gal4-VP16 FLuc -11%, DT40 TDP1 CPT -15%, RORg inh -1% and TDP1 cell noCPT 4%.
COc1ccc(/C=C2/C(=O)N(Cc3ccco3)C(=O)N(C(C)C)C2=O)cc1 was read as Gal4-VP16 FLuc 7%, DT40 TDP1 CPT -2%, RORg inh 10%, TDP1 cell noCPT -6%, ELG1 DNA repair 5% and IL-1B inflam inh 10.
For CCN(C1CCCCC1)S(=O)(=O)c1ccc(S(=O)(=O)N(CC(=O)Nc2ccccc2)C2CC2)cc1 the results were Gal4-VP16 FLuc -3%, DT40 TDP1 CPT inconclusive, RORg inh 18%, TDP1 cell noCPT inconclusive, ELG1 DNA repair inconclusive and IL-1B inflam inh 0.
Screening Cc1nc2ccccc2c(=O)n1-c1cccnc1 returned Gal4-VP16 FLuc -2%, DT40 TDP1 CPT -10%, RORg inh -13%, TDP1 cell noCPT -3%, ELG1 DNA repair 15% and IL-1B inflam inh -30.
Screening CN1C(=O)C[N+]([O-])=C(c2ccccc2)c2cc(Cl)ccc21 returned DT40 TDP1 CPT 18%, TDP1 cell noCPT -16% and IL-1B inflam inh 8.
Screening CC(C)n1c(O)c(C=NCc2ccccc2)c(=O)[nH]c1=S returned Gal4-VP16 FLuc -15%, DT40 TDP1 CPT 0%, RORg inh inconclusive, TDP1 cell noCPT 5%, ELG1 DNA repair -1% and IL-1B inflam inh -4.
Screening O=C1NCN(c2ccccc2)C12CCN(C(c1ccccc1OC(F)(F)F)c1nnnn1C1CCCC1)CC2 (stereo unspecified) returned DT40 TDP1 CPT inconclusive, TDP1 cell noCPT inconclusive and IL-1B inflam inh 15.
`CCS(=O)(=O)Nc1ccc(C2=NN(C(=O)c3ccco3)C(c3ccc(Cl)o3)C2)cc1` (stereo unspecified) gave DT40 TDP1 CPT inconclusive, TDP1 cell noCPT 23µM*, ELG1 DNA repair inconclusive and IL-1B inflam inh -63*.
CN(C)C=C1C(=O)N(C2CCCCC2)C(=O)N(C2CCCCC2)C1=O was read as Gal4-VP16 FLuc 6%, DT40 TDP1 CPT 16µM*, RORg inh 13%, TDP1 cell noCPT inconclusive, ELG1 DNA repair -7% and IL-1B inflam inh -7.
COc1ccc(CNCCc2ccc3c(c2)OCO3)cc1Br was read as Gal4-VP16 FLuc -5%, DT40 TDP1 CPT inconclusive, RORg inh -8%, TDP1 cell noCPT 21µM*, ELG1 DNA repair inconclusive and IL-1B inflam inh 0.
`NC(Cc1ccc(F)cc1)c1csc(Nc2ccccn2)n1` (stereo unspecified) gave DT40 TDP1 CPT inconclusive, TDP1 cell noCPT 16µM* and IL-1B inflam inh -51*.
`COc1ccc(CN2CCN(c3ncnc4sc5c(c34)CCCC5)CC2)cc1F` gave DT40 TDP1 CPT 8.2µM* and TDP1 cell noCPT 5.2µM*.

Screening results: PubChem BioAssay, National Center for Advancing Translational Sciences (NCATS)
